High-throughput results (PubChem BioAssay)
AMA1-RON2 inh – inhibitors of Plasmodium falciparum AMA1-RON2 interaction; AlphaScreen AMA1-biotinylated RON2 peptide binding; Potency, µM (titrated, usually from 58.2 µM), actives largely listed as inhibitors; 0.2% of 360,000 active; note: nearly all actives have a fitted effect of over 45% in size
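AMA1 (3D7) with his tag at 25 nM final met compounds first, then biotinylated RON2 peptide at 25 nM; detection used donor plus acceptor beads, 10 µg/mL apiece, read by AlphaScreen after 30 min at room temperature.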
SARS PLP yeast – SARS-CoV PLP inhibition in yeast; S. cerevisiae expressing SARS-CoV PLpro, growth rescue; Potency, µM (series often up to 32.9 µM), actives largely listed as activators; 0.19% of 330,000 active; AID 485353; calls by dose curve; note: nearly all actives have a fitted effect of over 55% in size
Pf growth 96h – P. falciparum growth inhibition at 96 hours; Potency, µM (highest dose often 28.7 µM), hits mostly inhibitors; 6.9% of 320,000 active; P. falciparum luciferase reporter growth, 96 h
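Erythrocytes infected with luciferase-expressing P. falciparum were dispensed at 2% hematocrit and 0.05% parasitemia (final), then incubated with compounds 96 hours at 37 C in 5% CO2. Luminescence after detection reagent addition reported growth.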
Pf growth 48h – inhibits P. falciparum growth in the first generation, 48 h; Potency, µM (doses to about 28.7 µM), hits mostly inhibitors; P. falciparum luciferase growth in erythrocytes, 48 h; 5.9% of 310,000 active
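Luciferase-expressing P. falciparum in infected erythrocytes (2% hematocrit, 0.1% parasitemia final) in RPMI 1640/0.5% Albumax were exposed to compound for 48 hours at 37 C, 5% CO2; growth read as luminescence.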
Numbers stand for hits; - = inactive; ? = inconclusive; . = no result shown; [ ] = another dose, or the depositor's remark. This is a sample that favours compounds with a hit; in the whole collection about 9.4% have one here. Unless noted, calls come from the whole dose curve; as a rule, active = well fitted curve in the direction sought with a large enough effect; inconclusive = small, poorly fitted or top-dose-only effect, or another doubt; inactive = no such curve, though single readings can be large; an effect the other way counts as inactive or inconclusive.

SMILES	AMA1-RON2 inh	SARS PLP yeast	Pf growth 96h	Pf growth 48h
Cc1cccc(N2C(=O)c3cccc4c(N5CCCCC5)c([N+](=O)[O-])cc(c34)C2=O)c1C	-	-	-	-
C(=C/c1ccccc1)/CN1CCN(C(c2ccccc2)c2ccccc2)CC1	.	.	7.2µM	?
O=C1C2C3C=CC(CO)(O3)C2C(=O)N1c1ccc(-c2ccccc2)cc1 (stereo not given)	.	-	-	-
COC(=O)CNC(=O)c1cc(OC)cc(OC)c1	-	-	-	-
COc1ccc(CN2C(=O)c3ccccc3C2C(=O)NCC2CCCO2)c(OC)c1 (stereo not given)	-	-	4.7µM	-
CCOc1ccc(NC(=O)C(CC(=O)O)Cc2ccccc2)cc1 (stereo not given)	-	-	-	-
O=C(O)CN1C(=O)/C(=C\c2cn(-c3ccccc3)nc2-c2ccccc2)SC1=S	-	-	?	-
CCN(c1ccccc1)S(=O)(=O)c1ccc(OC)c(NC(=O)C2CC(=O)N(Cc3ccccc3)C2)c1 (stereo not given)	-	-	13.1µM	6.57µM
O=C(NCCOc1ccccc1-c1ccccc1)c1ccco1	-	-	-	?
CC1(C)CC(=O)C(Sc2nnc(-c3ccc(O)cc3)n2CC2CCCO2)C(=O)C1 (stereo not given)	-	-	1µM	.
COc1ccc(OC)c(NC(=O)C(CC(C)C)NC(=O)C2CCCCC2)c1 (stereo not given)	-	.	?	?
O=C(NCC(=O)N(Cc1ccccc1)C(C(=O)NC1CCCC1)c1cccnc1)c1ccco1 (stereo not given)	-	-	16.5µM	-
CCN(Cc1ccc(C#CCCO)cc1)CC1CCCN(CCc2cccc(F)c2)C1 (stereo not given)	-	-	-	4.65µM
O=C(CSc1nnc(-c2ccncc2)n1Cc1ccco1)Nc1nccs1	-	?	7.4µM	-
CSc1sc(-c2nnc(SCC(=O)Nc3ccccc3)n2C)c2c1C=CCC2	-	-	?	?
Fc1cccc(Cn2ccc(-c3ccc4c(c3)OCO4)n2)c1	-	-	-	-
O=C(O)C1CC=CCC1C(=O)Nc1cccc(F)c1 (stereo not given)	-	-	-	-
CCOC(=O)N1CCN(c2ccc(C(F)(F)F)cn2)CC1	-	-	?	-
Cc1ccc2cc(CN(Cc3ccc4c(c3)OCO4)Cc3nnnn3Cc3ccco3)c(=O)[nH]c2c1	-	-	-	?
CCn1c(O)c(N=Nc2ccc(S(=O)(=O)N3CCOCC3)cc2)c(=O)n(CC)c1=S	-	-	-	-
O=C(CCCC1=NS(=O)(=O)c2ccccc2N1)N1CCN(c2ccc([N+](=O)[O-])cc2)CC1	-	.	?	8.3µM
Cc1ccc(C)c(C2=CSC3=NCCN23)c1	-	-	-	?
CN(C)Cc1c(C(=O)Nc2ccccc2)[nH]c2ccccc12	-	-	9.3µM	2.9µM
Cc1ccc2cc(C(c3nnnn3C3CCCC3)N(Cc3ccco3)Cc3cccs3)c(=O)[nH]c2c1 (stereo not given)	-	-	?	.
Cc1ccc(C(=O)CSc2ncnc3ccccc23)o1	-	-	-	-[5.75 µM]
SMILES	AMA1-RON2 inh	SARS PLP yeast	Pf growth 96h	Pf growth 48h
COc1ccc2c(c1)C(=O)N(c1ccc(C)cc1C)C(=O)C2	-	-	-	-
Cc1cc(C)c(NC(=O)Cn2c(=O)n(Cc3ccco3)c(=O)c3ccccc32)c(C)c1	-	-	-	13µM
CC(Nc1nc(-c2ccncc2)nc2ccccc12)c1ccccc1 (stereo not given)	-	-	4.65µM	5.22µM
Cc1ccc(CNC(=O)CCC2CCCN(C(=O)CCC(F)(F)F)C2)o1 (stereo not given)	-	-	8.3µM	-
CCCC(=O)Nc1ccccc1-c1nnc(SCC)[nH]c1=O	-	-	-	-
O=C(c1cc(C2CC2)nn1-c1ccccc1)N1CCN(S(=O)(=O)c2cccc(F)c2)CC1	-	-	?	8.28µM
O=C(NCCN1CCN(c2ccccc2F)CC1)c1cccn2c(=O)c3ccccc3nc12	-	-	-	-
O=C(CC(Cc1ccccc1)C(=O)O)Nc1ccccc1 (stereo not given)	-	-	-	-
CCCNC(=O)CSc1nc(-c2cccs2)cc(C(F)(F)F)n1	-	-	8.3µM	-
CCOC(=O)c1c(C)[nH]c(C(=O)OCC(=O)Nc2ccc(OCC)cc2)c1C	-	-	.	-
C=CCCC(=O)Nc1nc(C)c(-c2csc(Nc3ccc(Cl)cc3Cl)n2)s1	-	-	8.3µM	?
O=C(NCc1ccco1)c1cc(-c2ccco2)on1	-	-	-	-
